# Results filed as inconclusive are left out. A call without a number means that no potency is given here. The source made the active and inactive calls. Calls follow the shape of the dose curve; as a rule, active = well fitted cell-killing curve with a large enough effect; inconclusive = small, poorly fitted or top-dose-only effect; inactive = flat fitted curve, though single readings scatter.
# Assay: qHTS of pediatric cancer cell lines to identify multiple opportunities for drug repurposing: Confirmatory screen for BT-12 cells (AID 1347112);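 also: viability read after 48 h of compound exposure; nearly all actives have a fitted effect of over 55% in size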
# Settings: BT-12 rhabdoid tumor cells, viability; series mostly up to 45.9 µM
# Description: Drug repurposing or repositioning has been offered as a strategy for drug development in oncology programs. This approach has special potential for childhood cancers and other rare or orphan diseases, where the expected return on new drug development has been a disincentive to pharmaceuticals.
# In this project we exploit the poly-pharmacology of drugs to discover new indications via phenotypic screening of a panel of 19 well-characterized cell lines derived from solid tumors seen in children and adolescents. The goal is to identify approved drugs with previously unrecognized anticancer properties that has the potential to reveal new mechanisms and biological processes involved in carcinogenesis or drug resistance. We employed a titration-based paradigm (quantitative high-throughput screening or qHTS), where all compounds were tested at multiple concentrations for their effect on cell viability. Concentration-response curves (CRCs) were derived directly from the primary screen, and both potency and efficacy values were used to identify compounds with robust bioactivity profiles. We screened the NIH Chemical Genomics Center (NCGC) Pharmaceutical Collection (NPC) and Mechanism Interrogation Plate (MIPE) small molecule collections of approved and investigational compounds against these cell lines; and measured metabolically active cells after 48 hours of compound treatment as a proxy for cell viability.
# Assay Submitter: Nathalia J. Martinez, National Center for Advancing Translational Sciences, National Institutes of Health, Rockville, MD, USA; email: natalia.martinez@nih.gov
# [1] Shen, M et al. Quantitative high-throughput phenotypic screening of pediatric cancer cell lines identifies multiple opportunities for drug repurposing. Oncotarget 2017 Dec 19;9(4):4758-4772. PMID 29435139.
# The cells were obtained from University of North Carolina (UNC), Pediatric Preclinical Testing Program (PPT), and Coriell Institute (CI).
# qHTS cell viability assay:
# Cells were assayed in growth media at a density of 500-1,000 cells/well. Five microliters of cells were dispensed into 1,536-well, white, solid-bottom, TC-treated plates (Greiner Bio One) using a multidrop dispenser and incubated at 37 degrees C, 5% CO2, under a humidified atmosphere for 5 hours. Twenty-three nanoliters of compounds and controls (neutral control DMSO or positive control bortezomib at final concentration of 2.3 µM) were subsequently transferred by Kalypsys pintool. For primary screens, the MIPE collection was tested at 11-point dilutions (final concentrations range from 0.78 nM to 46 µM) and the NPC collection at 8-point dilutions (final concentrations range from 0.59 nM to 46 µM). Compounds tested in follow-up screens were assayed at 11-point dilutions. Cells were incubated for 48 hours, followed by addition of 3 µL of CellTiter-Glo (Promega). After a 15 min incubation at room temperature, samples were analyzed for luminescence intensity using a ViewLux High-throughput CCD imager equipped with clear filters.
# Potency is read from the fitted curve at half-maximal effect.
row,SMILES,Potency
1,COC(=O)C1=CCCN(C)C1,inactive
2,CC[n+]1c(-c2ccccc2)c2cc(N)ccc2c2ccc(N)cc21,1470 nM (active)
3,C[C@@H]1O[C@@H](O[C@@H]2C=C3CC[C@@H]4[C@H](CC[C@]5(C)[C@@H](c6ccc(=O)oc6)CC[C@]45O)[C@@]3(C)CC2)[C@H](O)[C@H](O)[C@H]1O,41.4 nM (active)
4,Cc1ccc([N+](=O)[O-])[c]2c1[O][Hg]2,4140 nM (active)
5,ClC1=C(Cl)C2(Cl)C(CBr)CC1(Cl)C2(Cl)Cl (stereo unspecified),inactive
6,CC1Sc2c(C(=O)O)c(=O)c3cc(F)c(N4CCNCC4)cc3n21 (stereo unspecified),inactive
7,COc1ccc2c(C(=O)c3ccc(Cl)cc3)c(C)n(CC(=O)O)c2c1,inactive
8,C[C@@H]1C[C@@H]([C@H](O)CC2CC(=O)NC(=O)C2)C(=O)[C@@H](C)C1,2930 nM (active)
9,CCCCCCCCC(=O)NCc1ccc(O)c(OC)c1,inactive
10,CN1[C@@H]2CC[C@H]1CC(OC(=O)c1cc(Cl)cc(Cl)c1)C2 (stereo partly specified),inactive
11,CCc1ccc(C2CCNCC2)cc1,inactive

# Reference: PubChem BioAssay (NCATS)
